# Experimental data as given in PubChem BioAssay (NCI).
# This is part of a sample that, as a whole, favours compounds with a hit. Of some 83,000 tested, about 20% had one in any assay.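 Treatment: one concentration, 48 hours, 96-well format. Scoring: percent growth, with anything below 10 considered active.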 Values without a mark were called inactive. Active and inactive are the calls of the source.
# Key:
# Assay in all cases: NCI-60 one-dose screen, 48 h (100 = growth as untreated, 0 = no growth, -100 = all killed)
# Conditions in all cases: 10 µM unless noted
# NCI-H23 lung = system: NCI-H23 lung
# NCI-H226 lung = system: NCI-H226 lung
# NCI-H322M lung = system: NCI-H322M lung
# HOP-62 NSCLC = system: HOP-62 NSCLC
# NCI-H460 lung = system: NCI-H460 lung
# HOP-92 NSCLC = system: HOP-92 NSCLC
# NCI-H522 lung = system: NCI-H522 lung
# A549/ATCC NSCLC = system: A549/ATCC NSCLC
# 786-0 renal = system: 786-0 renal
# COLO 205 colon = system: COLO 205 colon
SMILES,growth (NCI-H23 lung),growth (NCI-H226 lung),growth (NCI-H322M lung),growth (HOP-62 NSCLC),growth (NCI-H460 lung),growth (HOP-92 NSCLC),growth (NCI-H522 lung),growth (A549/ATCC NSCLC),growth (786-0 renal),growth (COLO 205 colon)
CS(=O)(=O)Nc1cccc(-c2ccc3ncnc(Nc4ccc(F)c(Cl)c4)c3c2)c1,42.6%,44.5%,15%,39.8%,20%,34.6%,-23.6% (active),25.3%,-6.08% (active),–
CC(NCCC(c1ccccc1)c1ccccc1)c1ccccc1 (stereo unspecified),82%,87.6%,69.8%,97.8%,11.6%,43.3%,74.8%,80.7%,73.4%,–
COc1ccc(-c2nn(-c3cccc(Cl)c3)cc2-c2cc(-c3ccc(Br)cc3)[nH]c(=O)c2C#N)cc1,86.8%,84%,83.9%,93.8%,48.9%,82.1%,74.7%,68.2%,102%,–
O=C(NCCNc1nccc(-c2c(-c3cccc(O)c3)nc3sccn23)n1)Nc1cc(C(F)(F)F)cc(C(F)(F)F)c1,90.9%,101%,87%,118%,51.8%,74.4%,69.5%,57.7%,82%,–
CCCCCC/C=N/Nc1ccc([N+](=O)[O-])cn1,98.3%,99.1%,98.7%,87.8%,112%,104%,78.2%,90.6%,94.7%,–
Cc1ccc2c(c1)Nc1ccc(C)cc1C2(C)C,94.9%,98.3%,114%,78.9%,109%,81.1%,68%,93.1%,84.7%,–
CCCCn1c(-c2cccc(OC)c2)nc2cc(OC)c(OC)cc2c1=O,87.3%,92.8%,197%,45.7%,115%,83.1%,92.4%,11.3%,–,–
CCn1c(SCC(=O)c2ccc(Br)cc2)nnc1-c1cc2c([nH]c3ccccc32)c(-c2cccc(O)c2)n1,85.2%,94.4%,79.2%,67.6%,68.1%,95.2%,49.2%,41%,32.9%,–
COc1cc(NS(C)(=O)=O)ccc1Cc1c2ccccc2nc2ccccc12,11.2%,-17.5% (active),75.2%,-13.9% (active),-1.15% (active),21.2%,43.2%,-11.8% (active),-10.6% (active),–
O=S(=O)(Nc1cccc2cc(OS(=O)(=O)c3ccccc3)ccc12)c1ccccc1,73.8%,74.7%,90.1%,46.3%,29.7%,57.6%,40.5%,57.1%,81.2%,–
Cc1cc(SCc2ccc(Cl)cc2Cl)nc(SCc2ccc(Cl)cc2Cl)n1,98.2%,96%,96.5%,108%,104%,112%,89.1%,96.6%,103%,–
COc1ccc(Cl)cc1NC(=O)c1cc2c([nH]1)-c1nc(NC(=O)C(C)C)sc1CC2,83.5%,79.5%,92.8%,75.3%,106%,90%,63.7%,91.1%,105%,–
COc1cc(/C=C\c2cc(/C=C\c3ccc(O)c(OC)c3)n(C(=O)CNc3ccccc3OC)n2)ccc1O,69.7%,86%,90.5%,86.4%,81.6%,81.8%,21.9%,83.7%,97.4%,–
O=C1CCC(c2c(O)cc(O)c3c(=O)c(O)c(-c4ccc(O)c(O)c4)oc23)N1 (stereo unspecified),94.7%,104%,92.8%,84.3%,105%,91.9%,70.9%,81.1%,99.6%,–
CN(C)CC/C=C1\c2ccccc2Sc2ccc(Cl)cc21,80%,102%,72.1%,75.6%,77.2%,36.7%,67.5%,74.9%,58.2%,–
O=C(c1cc(-c2ccc(Cl)cc2)nc2ccccc12)N1N=C(c2ccccc2)CC1c1cc(-c2ccccc2)nn1-c1ccccc1 (stereo unspecified),72.5%,84.1%,59.8%,74%,48.6%,85%,80.8%,80%,90%,–
Cc1ccc(-c2cc(-c3nnc(SCC(=O)c4ccccc4)o3)c3ccccc3n2)cc1,97.1%,94.5%,90.3%,108%,98.3%,96.6%,87.7%,91.4%,92.8%,–
O=C1OC(=O)C2C3CC(c4ccccc43)C12 (stereo unspecified),101%,110%,107%,97.8%,113%,72.4%,105%,91.7%,102%,97.8%
COc1ccc(Cn2cc(COc3ccc4c5ccnc(C)c5n(CCCc5ccccc5)c4c3)nn2)cc1,85.6%,99.4%,79.5%,90.7%,62.6%,83.3%,64.4%,75.3%,80.4%,–
CC(C)(C)C(=O)Nc1nc2c(s1)CCc1ccn(S(=O)(=O)c3ccccc3)c1-2,82.5%,92.4%,83.3%,93.4%,96.2%,96.2%,66.7%,76.6%,81.8%,–
COc1ccc2c(c1)C(=O)/C(=C/c1ccc(OCC(=O)c3ccc(Cl)cc3)cc1)O2,97.1%,80.7%,102%,121%,106%,50.6%,-64.2% (active),99.2%,115%,–
C=CCn1c(SCC(=O)Nc2ccc(C(=O)/C=C/c3cc(OC)c(OC)c(OC)c3)cc2)nnc1-c1ccc(OC)cc1,22.2%,-36.5% (active),17.3%,-32.5% (active),0.762% (active),21.3%,-16.8% (active),4.04% (active),-30.8% (active),–
C=CCn1c(SCC(=O)Nc2ccc(/C(C)=N\O)cc2)nnc1-c1cc(-c2ccc(OC)cc2)nc2ccccc12,33.7%,41.2%,31.9%,38.5%,27.8%,45.9%,18.7%,20.1%,32.8%,–
CCCCC(=O)Nc1nc2ccc(SCCC)cc2s1,68.5%,49.7%,82.4%,51.8%,32%,20.8%,28.8%,35.8%,65%,–
O=C(Nc1ccc(-n2cc(-c3ccncc3)c(-c3ccc(O)c(Cl)c3)n2)cc1)Nc1cc(C(F)(F)F)cc(C(F)(F)F)c1,47.5%,87.8%,51.5%,71.5%,49.3%,2.56% (active),79.5%,53.6%,50.5%,–
O=C(O)c1cc2ccccc2cc1Nc1ccccc1,84.6%,93.8%,108%,82.3%,91.8%,91.3%,80.6%,87.6%,101%,–
COC(=O)c1oc2c(C(C)=O)c(OCCN3CCCCC3)ccc2c1C,97.9%,118%,84.9%,125%,131%,60.4%,79.6%,123%,52.9%,–
CC(C)CNCC(=O)Nc1ccc(Cc2ccc(NC(=O)CNCC(C)C)cc2)cc1,84%,68.6%,78.2%,59.1%,43.1%,38.4%,48.3%,65%,42.8%,–
COc1ccc(OCC(O)CN2CCN(c3ccc(Cl)cc3)CC2)cc1 (stereo unspecified),228%,86.3%,89.6%,103%,93.4%,97.9%,74.3%,93.2%,151%,–
